Results on 108 sequences are retold here after PubChem BioAssay AID1508600 (Functional Genomics Laboratory (NCATS/FGL), 2020).

Screen size: about 53,000 sequences; about 3,700 (7%) were called active. Only a selection was taken, and actives are over-represented in it overall. Values without a mark were called inactive.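 Rule for the calls: active = gene knockdowns whose robust z-score for IL-1 alpha signal is at least 2 or at most -2, so actives lie on both sides; inactive = the rest.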

The assay in a line: Components of the Cytosolic LPS Sensing Pathway: Gene Identification via Genome-wide siRNA Screen.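 Note: robust z of the log signal after scaling to non-targeting control siRNA wells of the plate.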 Particulars: RAW264.7 macrophages, IL-1a HTRF, actives lie on both sides, screened at 100 nM (by protocol), cells primed 5 h with Pam3CSK4 first. An outline of the steps:
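Read-out: IL-1a HTRF on supernatant, divided by plate negative-control median ×100, log-transformed and converted to robust z-score. Cells were RAW264.7 given 100 nM siRNA, Pam3CSK4-primed 5 hours, then LipidA-transfected 24 hour.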
For orientation: In TR-FRET formats the signal depends on donor and acceptor labels being close together.
With GGUUUUACCGAUGAUGCAUTT against Pcdhb20, the z-score is -0.624. As for GGAACAAAGACAUGUAUCATT against Zgpat, the z-score was -0.931. In the case of CCUGAUCCUCAGUUUGGUGTT against Prl it was 0.129; in that of GCGACCUUAGACAUUUGCATT against Prkrip1, -0.652; in that of GGAAGUAGAUUAGAUGGUATT against Akt3, 0.52. CCACCUGUGCUACCACUUATT against Rexo4: the z-score was -2.34 (active). In the case of “GAUGGAGAAACUGAAGAAGTT against Olfml2a” it was -0.117. In the case of GCAAUUGAGAUCUAUACAGTT against Napa it was -0.0109. In the case of GCUCUUUCUAGCUUAUGAUTT against Chmp1b it was -0.464; in that of GGAACCUAUUUUUUCGUAUTT against Gen1, -0.322; in that of GGAGUGCUUUUAAAUCCCUTT against Rreb1, -1.43. As for CGUGCCACUUUUACCGUCCTT against Zdhhc8, the z-score was -2.43 (active). In the case of GGAGGAAAAUCAGACAGGATT against Olfr1419 it was -0.13; in that of GCACACCAGAUCUACUUCUTT against Cyp2b9, 0.3; in that of GCAAAACUGUGUCAGUAUCTT against Slco5a1, 0.901.

For the sequence CGUGCAGUGUGCUUCACAATT against Smarcad1, the z-score was -1.89. With GGUCAUGGAUGUCACAGAGTT against Mink1 the figure was -2.17 (active); with CGCAGAGAGUAGAAAAUUGTT against Pdia5, -0.428; with GCACUGGAAAUUGUAUAAATT against Hyal6, 2.19 (active). In the case of GGGAUUGUAACAGCAUCCCTT against Epha6, the z-score was 0.594. In the case of GGAAGACGUAUUUGUACACTT against Ybx1 it was -0.523. With GCUUCUAACUCUGUGAGGGTT against Defb29 the figure was -2.8 (active); with GGUAAUAACCCUUAAUAAGTT against Akirin2, 0.572. In the case of UCUGCUCAACAUCGUCAAUTT against Sstr3 it was 0.719. For the sequence GCCUGUUAAUAUGCUGUAATT against Gpr83, the z-score was -0.0705. For the sequence UCUCCUACCUAUGCACAUATT against Panx2, the z-score was -0.925.

As for GGACAGGUGAAGAUAAGUATT against Mug2, the z-score was -0.704. As for GGCAAAACAACUUUAUUCCTT against Ucp2, the z-score is 1.14.

Regarding GGGCUACAUUCCUUCCAAUTT against Frk, the z-score was 5.59 (active). For the sequence GCUAAUCCAGGACUGUUUATT against Trim14, the z-score was -1.66. In the case of GCCUGUGGUAGGAUACUAUTT against Denr it was -0.964.

On to CCGAAAAUGAGAUAAAGUCTT against Polr2k, for which the z-score was -1.88.

Regarding GGAAGACAUGAAAUUGUUCTT against Psma3, the z-score was -2.69 (active). Regarding GCUGAUAAACCACUUGUGATT against Olfr1287, the z-score is -0.804. Consider CGGACACAUUGACUGAAUATT against Adgrl1, for which the z-score is -1.45. In the case of GGAAGAACUUCAGAAUGCATT against Slirp it was -0.627; in that of GGCCUGUAAAAACUAUUGGTT against Mcpt4, 0.122. In the case of GCGGCCUGUGAGAGUUUAUTT against Pcyt1a it was 3.4 (active); in that of GGGCUUCAACACUGAGAAGTT against Arl4d, -1.04.

GGCAUCUUCGAAAAAUGAUTT against Reck: the z-score was -0.552. In the case of GCGAGCAUGAAGUUAGUAATT against C230029F24Rik it was 0.914. As for GGAUGCCCUUGUCACAAAGTT against Fbl, the z-score was 0.154. Turning to GGAUCCCAAGUUCAAAGCCTT against Rfxap, the z-score is 2.07 (active).

As for GGACACAGAAAAAGUUGAATT against Tbc1d4, the z-score is -0.0174. Take GGCAAUGGCACUGAAGUCATT against Olfr994: the z-score is -0.0376.

For the sequence GGAAGAGUGCGUUUACCUUTT against Rrp12, the z-score was 0.388. For the sequence GGAAUUUUCUACAUGUGUGTT against Lim2, the z-score is -2.12 (active). In the case of GGGCUAGCCUAGAUAAAAATT against Sltm it was -1.38.

CCCAUAACCAGAAUUAAAGTT against Wdr64: the z-score was 0.454. In the case of CCUUAGGUACUCUAAGGAATT against D1Pas1, the z-score is -0.109.

GGAGAAGCAUUAUUUUGAATT against Myb: the z-score is 0.798.

Take UCACCAUCUUGAAGAUUCGTT against Olfr486: the z-score was -0.792. In the case of CCAAUGCAAGUGCUACAGUTT against Zfp277, the z-score is -2.64 (active). Regarding GGCAUUCAGAAAUCCAGUATT against Zdhhc2, the z-score is -0.942. With CGAAACCAACAGUUAGAAGTT against Cby1 the figure was 0.71. With GGAUAUUUGGAGGACAACCTT against C1s1 the figure was 0.0678; with GGUCUGUACUUGUUUAGAATT against Vwa3b, 0.42; with GGAGCGAGGAAUCAAUGUUTT against Prss8, 2.86 (active).

On to GGAAGGAUCUAAUCUUUUUTT against Vamp2, for which the z-score is 1.56.

On to GGACAUUGACCUGUUCGGCTT against Eef1d, for which the z-score is 0.952. With GGUCCUCUAAAGAAUAAAGTT against Cela3b the figure was 0.541; with UUUCAAUCUGUAGCUUUCCTT against Krt86, 0.071; with “GGUAUUCCAAUAACUGUACTT against Fip1l1”, -0.269. In the case of GCUAGCACUAAGUGAACCUTT against Ppp1r21 it was 1.25. In the case of GGAGGAACCUAAUUGAAUGTT against Cmbl it was 0.183; in that of GGAGAAGAGCCUUCUCAAGTT against Srsf4, 2.05 (active).

On to GCGGUAUGGGAAGCUAAAGTT against Rhbdf1, for which the z-score was 0.617. CAGCUGAGAUUGAUGGCCATT against Olfr313: the z-score is -0.6. With GGUUCUGGUAUAAGUUAACTT against Gabrg3 the figure was 0.292. With “CGAAGUUCCUGGAAAAUAUTT against Tbc1d7”, the z-score was -0.924. In the case of GCCACUGUUGUGUAAACUATT against Rap2a it was 2.01 (active).

As for GGUUGUAAAGGAAGAGAAGTT against Lyve1, the z-score was 0.397. On to CGGCAAAUUCGUGAAAAGGTT against Olfr575, for which the z-score is 0.118. With GGUUUUUGUUGUAAUAGGCTT against Olfr915 the figure was -0.758; with GGCUUUGACCCGAAAAGAATT against Tut4, -0.0161; with GGUCUCCAUAAGUGUCAGCTT against Cntfr, -0.407. With CCCAUGCUUAUUACCGAGATT against Rab37 the figure was 0.0517; with GGAAGAUGCCUACUUCAGATT against 4632433K11Rik, 2.5 (active); with GCUCCAGGCAUUGAGAAUGTT against Hcfc1r1, 1.98. Consider GGAUCUACAUUGCUAAAGUTT against Dbil5, for which the z-score was 0.0731.

For GGGCUGGUCAUUUACUAAGTT against Cdh22, the z-score was 1.32. In the case of CCCAGAACACCGUAUACUUTT against Itga3 it was 3.95 (active); in that of GGUGAGUUCAUGGUUUCCUTT against Txnl4b, -0.142. Regarding GCAAGAUCCAGCCCUAUCATT against Usp17lc, the z-score was -0.439. For the sequence GGCUUUGAGAGGAACACCATT against Sh2d4b, the z-score was -2.49 (active). For the sequence CCGUAUUUGGACUGAGCAATT against Chic2, the z-score is 0.63. In the case of GGGAACAAGACAACACAGCTT against Adam11 it was 2.03 (active). With GGAUGUAAGGCCUUUUUUATT against Esr2 the figure was 0.676. Take GGAGAAACUGGACAACCUGTT against Eno2: the z-score was 4.12 (active). Consider CCCACUUGUGGCAGUGUACTT against Stub1, for which the z-score was 0.818. Take GGCCUUGAGAGGCUAAUACTT against Spata20: the z-score is -1.27.

Regarding CCUACUGGAGUCUCCUCUUTT against Tmem116, the z-score was 0.36. As to GCAUCAACACCUGUUCUAUTT against Olfr376, the z-score is 1.02. With GGUACAAUCCCAGAUUUGATT against Smc3 the figure was -2.37 (active); with GGUGGUGAGAUAGAGAAAUTT against C1qc, -0.115.

As for GGAUACUCGGGAUCUAGUATT against Anxa11, the z-score is -1.44. With GGCGGAAAUCAAAGGAGGATT against Dnmt1 the figure was 0.791. On to GGUACUCUCAUUAUCUUUCTT against Tlr8, for which the z-score was -0.217. Regarding GGAUUUUUAGUGUUUGACATT against Rab39, the z-score was -1.52.

For the sequence GGAAACAAGAAGAACGAUGTT against Camk2a, the z-score is 1.47. In the case of GGCUGUAUGUAUAUAGUCCTT against Snrpb it was -2.41 (active). In the case of GGUGGAAAAGUGAAAAAGGTT against Ddx18 it was 0.158; in that of CGACUCUUACCAACCUUUUTT against Lhx2, 0.477. With GCUUACUGUCCCUUAAGUUTT against Msantd1 the figure was 2.45 (active). As for GCAACCUCUCCUCUCUAGATT against Olfr15, the z-score was -1.11. In the case of CCCUAGAGAUGGUGGGUCUTT against Olfr934 it was -0.484; in that of CCAACAUCCUUAAGCGGCUTT against Lonp1, -0.161. In the case of GCAGCUUAGUGAUUUGAAATT against Tex21 it was -1.24.
